This is an account of results in PubChem BioAssay (NCATS).

The target in assay [1] is Glucocorticoid receptor (Homo sapiens) (UniProt P04150). Description: qHTS assay for small molecule agonists of glucocorticoid receptor signaling (AID 588532; active means well fitted curve in the direction sought with a large enough effect in the signal ratio, with a control signal flat; the % refers to the signal ratio;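 further: 100% = dexamethasone at 0.1 µM and 0% = DMSO only wells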). Conditions: HeLa MMTV-bla, beta-lactamase ratio, agonist, 18 h; activation: stronger effect = higher value, percent of dexamethasone control, DMSO zero. In a few lines:
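MMTV-bla HeLa, beta-lactamase reporter; medium with 1% charcoal/dextran-stripped FBS; cpds up to 92 uM, 18 h, 37 C; CCF4 readout 460/530 nm; Hill fit → EC50, efficacy vs 0.1 uM dexamethasone = 100%.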

Assay [2] addresses Peroxisome proliferator-activated receptor gamma (Homo sapiens) (UniProt P37231). As to the kind of experiment: qHTS assay for small molecule agonists of peroxisome proliferator-activated receptor gamma signaling (AID 588536; active means well fitted curve in the direction sought with a large enough effect in the signal ratio, with a control signal flat, not every such curve was filed as active; the % refers to the signal ratio;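 further: 0% = DMSO basal wells and 100% = rosiglitazone at 2 µM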). In a few lines:
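Beta-lactamase reporter read-out: CCF4 fluorescence (ex 405, em 460/530 nm) after 2 h at RT. HEK293 GeneBLAzer cells were treated for 16 h at 37 C. Hill fits gave EC50 and efficacy versus 2 uM rosiglitazone (100%) and DMSO (0%).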
In general terms: In qHTS, concentration-response curves come from the screen itself.

Assay [3] shares this target. Description: qHTS assay for small molecule antagonists of peroxisome proliferator-activated receptor gamma signaling (AID 588537; active means well fitted inhibition curve with a large enough effect in the signal ratio, with a control signal flat, not every such curve was filed as active; the % refers to the signal ratio;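 further: reporter cells co-stimulated with 50 nM rosiglitazone agonist during compound treatment; % of control where 0% means no effect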). In a few lines: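 HEK293 cells, PPAR-gamma-UAS-bla, 3000/well. Pre-incubation 6-6.5 h, 37 C. Compound titration with rosiglitazone 50 nM final, 16 h. CCF4 dye, 2 h RT, dual-emission fluorescence.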
For assay [4], the target named is Vitamin D3 receptor (Homo sapiens) (UniProt P11473). Description: qHTS assay for small molecule antagonists of vitamin D receptor signaling (AID 588541; calls by dose curve;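 further: receptor activated by calcitriol during compound treatment; series mostly up to about 77 µM; on the % scale 0 is the no-effect control and ±100 the full control effect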). The procedure, abridged:
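VDR-UAS-bla HEK293T cells (2000/well, 2% charcoal-stripped FBS) were treated with titrated compounds plus 1-alpha,25-dihydroxyvitamin D3 (50 nM or 3 nM final) for 16 h at 37 C. CCF4 beta-lactamase fluorescence was read; Hill fits gave IC50.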

Assay [5] shares this target. Description: qHTS assay for small molecule agonists of vitamin D receptor signaling (AID 588543; calls by dose curve;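 further: 0% = DMSO basal and 100% = reference agonist control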). In a few lines:
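Measured: β-lactamase reporter activity (CCF4, 405 nm excitation, 460/530 nm emission) in HEK293T VDR-UAS-bla cells after 16 h compound exposure at 37 °C. Normalization against 50 nM 1α,25-dihydroxyvitamin D3 and DMSO; Hill-fit EC50.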

The target in assay [6] is Retinoic acid receptor RXR-alpha (Homo sapiens) (UniProt P19793). As to the kind of experiment: qHTS assay for small molecule agonists of retinoid X receptor alpha signaling (AID 588544; calls by dose curve;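 further: 0% = DMSO basal wells and 100% = reference agonist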).
Sequence of Retinoic acid receptor RXR-alpha (Homo sapiens) (P19793 whole entry, looked up): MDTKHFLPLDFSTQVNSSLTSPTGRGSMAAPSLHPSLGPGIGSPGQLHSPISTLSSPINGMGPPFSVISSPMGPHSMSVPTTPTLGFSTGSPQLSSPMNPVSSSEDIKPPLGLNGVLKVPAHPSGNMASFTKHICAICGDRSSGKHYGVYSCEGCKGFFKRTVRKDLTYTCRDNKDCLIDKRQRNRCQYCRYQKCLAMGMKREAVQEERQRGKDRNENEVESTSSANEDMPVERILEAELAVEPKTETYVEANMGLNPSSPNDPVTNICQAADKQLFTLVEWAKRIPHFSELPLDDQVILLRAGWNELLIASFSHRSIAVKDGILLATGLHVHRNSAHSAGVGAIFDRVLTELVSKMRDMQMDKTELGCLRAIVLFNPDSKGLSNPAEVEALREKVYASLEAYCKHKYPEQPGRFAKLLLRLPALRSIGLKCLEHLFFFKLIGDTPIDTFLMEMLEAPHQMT
The target of assay [7] is Thyroid hormone receptor beta (Homo sapiens) (UniProt P10828). As to the kind of experiment: qHTS assay for small molecule agonists of thyroid hormone receptor beta signaling (AID 588545; calls by dose curve;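 further: 0% = DMSO only and 100% = 10 nM T3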). In a few lines:
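Beta-lactamase reporter activity under TR response element control is measured in HEK 293 cells after 18 hrs compound exposure. Signal is ratiometric CCF4 fluorescence, 460/530 nm.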

Assay [8] is described as follows: qHTS assay for small molecule antagonists of retinoid X receptor alpha signaling (AID 588546; active means well fitted inhibition curve with a large enough effect in the signal ratio, with a control signal flat, not every such curve was filed as active; the % refers to the signal ratio;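 further: cells stimulated with 9-cis-retinoic acid as agonist; on the % scale 0 is the no-effect control and ±100 the full control effect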). Conditions: HEK293T RXRa-UAS-bla, beta-lactamase ratio, antagonist mode; measured here: W530 green channel, cytotoxicity proxy. The procedure, abridged: (§1)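 Beta-lactamase reporter inhibition, read as CCF4 fluorescence ratio (ex 405, em 460/530 nm) after 2 h at RT. HEK293T UAS-bla cells, 2500/well, were stimulated with 9-cis-RA at 500 or 100 nM final alongside test compound for 18 h at 37 C.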

For assay [9], the target named is Retinoic acid receptor RXR-alpha (Homo sapiens) (UniProt P19793). Described as above. Particulars: HEK293T RXRa-UAS-bla, beta-lactamase ratio, antagonist mode. The procedure, abridged: as §1
The target in assay [10] is Thyroid hormone receptor beta (Homo sapiens) (UniProt P10828). As to the kind of experiment: qHTS assay for small molecule antagonists of thyroid hormone receptor beta signaling (AID 588547; active means well fitted inhibition curve with a large enough effect in the signal ratio, with a control signal flat, not every such curve was filed as active; the % refers to the signal ratio;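 further: cells stimulated with 0.4 nM T3 agonist during compound exposure; series mostly up to about 77 µM; on the % scale 0 is the no-effect control and ±100 the full control effect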). Particulars: TR-UAS-bla HEK293, beta-lactamase ratio, antagonist mode, 18 h. In a few lines: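 TR-UAS-bla GripTite HEK293 cells in 2% charcoal/dextran FBS medium were preincubated 4 h at 37 C, given compound (0.59 nM to 92 uM) plus 0.4 nM T3 (final) for 18 h, then CCF4 for 2 h at RT; Hill fit gave IC50.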
Sequence of Thyroid hormone receptor beta (Homo sapiens) (P10828 whole entry, looked up): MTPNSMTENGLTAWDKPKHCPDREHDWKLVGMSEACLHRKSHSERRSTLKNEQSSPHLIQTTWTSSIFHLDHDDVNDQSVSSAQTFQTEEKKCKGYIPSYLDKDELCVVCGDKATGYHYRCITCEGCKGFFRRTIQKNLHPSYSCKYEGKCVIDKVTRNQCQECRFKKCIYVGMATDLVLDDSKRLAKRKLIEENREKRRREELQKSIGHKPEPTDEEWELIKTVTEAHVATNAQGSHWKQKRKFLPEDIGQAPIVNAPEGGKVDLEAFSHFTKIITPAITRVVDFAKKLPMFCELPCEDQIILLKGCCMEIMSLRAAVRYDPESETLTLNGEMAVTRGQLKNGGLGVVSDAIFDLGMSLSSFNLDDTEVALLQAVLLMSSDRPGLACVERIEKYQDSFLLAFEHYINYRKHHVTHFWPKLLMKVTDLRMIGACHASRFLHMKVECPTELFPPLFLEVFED

Assay [11] can be described thus: qHTS assay for environmental chemicals that activate the Aryl hydrocarbon Receptor (AhR) signaling pathway (AID 651777). Further: % of control where 0% means no effect; nearly all actives have a fitted effect of over 15% in size. Particulars: 1A2-DRE human hepatoma cells, luciferase, 24 h; activation: stronger effect = higher value. The procedure, abridged: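 Concentration–response screening used 1,200 1A2-DRE cells per well, 24 hr compound exposure (37 C, 5% CO2), and One-Glo luminescence as the AhR-driven CYP1A2 reporter signal.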

For assay [12], the target named is Peroxisome proliferator-activated receptor alpha (Homo sapiens) (UniProt Q07869). As to the kind of experiment: qHTS assay for small molecule agonists of the peroxisome proliferator-activated receptor alpha (PPARalpha) signaling pathway (AID 651778). Further: potency means the concentration at half of the fitted maximal effect. On max response: % of control where 0% means no effect. Conditions: PathHunter PPARalpha complementation, chemiluminescence, 6 h; max response: stronger effect = higher value. In a few lines: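 Cells plated at 2,000/well and held overnight at 37 C, 5% CO2, then compound added by pin tool for 6 hr; after PathHunter detection reagent and 60 min at room temperature, chemiluminescence from enzyme complementation was read.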
Sequence of Peroxisome proliferator-activated receptor alpha (Homo sapiens) (Q07869 whole entry, looked up): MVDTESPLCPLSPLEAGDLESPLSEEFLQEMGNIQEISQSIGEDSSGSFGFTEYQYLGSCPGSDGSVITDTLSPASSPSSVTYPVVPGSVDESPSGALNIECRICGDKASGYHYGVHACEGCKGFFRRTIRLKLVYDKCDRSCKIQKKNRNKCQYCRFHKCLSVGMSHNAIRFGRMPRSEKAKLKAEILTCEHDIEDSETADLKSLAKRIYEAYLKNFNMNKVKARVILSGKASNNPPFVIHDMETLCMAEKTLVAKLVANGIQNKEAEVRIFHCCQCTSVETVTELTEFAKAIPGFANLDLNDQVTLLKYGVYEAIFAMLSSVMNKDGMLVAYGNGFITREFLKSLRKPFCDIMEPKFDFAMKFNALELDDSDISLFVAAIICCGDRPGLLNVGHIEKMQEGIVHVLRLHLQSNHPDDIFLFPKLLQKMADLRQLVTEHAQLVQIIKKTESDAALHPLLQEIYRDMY

A short description of assay [13]: qHTS assay for small molecule agonists of the antioxidant response element (ARE) signaling pathway measured by Nrf2-dependant transcriptional activity (AID 720636; active means well fitted curve in the direction sought with a large enough effect in the repeat runs; an effect the other way counts as inactive or inconclusive; further: % of control where 0% means no effect). In a few lines:
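Attachment 6 hr at 37 C, then compound versus DMSO vehicle for 16 hr in ARE-luc HepG2 cells (1% dialyzed FBS); luminescence recorded 30 min after ONE-Glo addition at room temperature.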

Assay [14] can be described thus: qHTS assay for small molecule agonists of the antioxidant response element (ARE) signaling pathway measured by Nrf2-dependant transcriptional activity - cell viability counter screen (AID 720653; active means well fitted curve in the direction sought with a large enough effect in the repeat runs; an effect the other way counts as inactive or inconclusive; further: on the % scale 0 is the no-effect control and ±100 the full control effect). Conditions: ARE-bla HepG2 viability, CellTiter-Glo ATP luminescence, 16 h; max response: stronger effect = lower value. In a few lines: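 ARE-bla HepG2 cells (2,000/well) rested 5 hrs at 37C/5% CO2, then exposed to compounds in DMSO for 16 hrs. Viability was read in the same wells as intracellular ATP by luminescence, 30 min at room temperature after reagent addition.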

The nature of assay [15]: qHTS assay for cell viability of HEK293 cells (AID 743288). Further: on the % scale 0 is the no-effect control and ±100 the full control effect; nearly all actives have a fitted effect of over 50% in size. Conditions: ATP luminescence (CellTiter-Glo), 18 h; max response: stronger effect = lower value. In a few lines:
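HEK293, 18 h, 37 C, ATP luminescence. Cells at 2,000/well were allowed at least 5 h to settle before dosing; CellTiter-Glo developed 30 min at RT.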

The target in assay [16] is Nuclear receptor subfamily 1 group I member 2 (Rattus norvegicus) (UniProt Q9R1A7). As to the kind of experiment: qHTS assay for small molecule activators of the rat pregnane X receptor (rPXR) signaling pathway (AID 651751; call rule not given here; further: 0% is about no effect). Particulars: rPXR reporter cells, luciferase (One-Glo), 24 h.
Sequence of Nuclear receptor subfamily 1 group I member 2 (Rattus norvegicus) (Q9R1A7 whole entry, looked up): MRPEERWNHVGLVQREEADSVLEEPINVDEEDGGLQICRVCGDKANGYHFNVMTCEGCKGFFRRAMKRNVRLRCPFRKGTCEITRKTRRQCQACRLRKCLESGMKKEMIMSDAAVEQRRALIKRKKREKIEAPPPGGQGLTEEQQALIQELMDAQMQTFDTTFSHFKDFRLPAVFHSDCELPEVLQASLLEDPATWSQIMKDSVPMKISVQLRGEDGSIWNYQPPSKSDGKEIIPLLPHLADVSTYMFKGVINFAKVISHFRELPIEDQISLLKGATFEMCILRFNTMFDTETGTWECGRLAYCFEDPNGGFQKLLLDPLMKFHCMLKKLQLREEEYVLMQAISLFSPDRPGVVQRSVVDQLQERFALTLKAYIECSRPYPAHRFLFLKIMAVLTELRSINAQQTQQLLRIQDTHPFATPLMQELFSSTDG
Assay [17] has as its target Peroxisome proliferator-activated receptor delta (Homo sapiens) (UniProt Q03181). Description: qHTS assay for small molecule agonists of peroxisome proliferator-activated receptor delta signaling (AID 588534; calls by dose curve;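 further: 0% = DMSO basal wells and 100% = positive control agonist at 10 µM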). In a few lines:
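EC50 and efficacy values derive from Hill fits of a concentration series in a beta-lactamase reporter cell assay. Exposure is 18 hrs at 37 C, with CCF4 fluorescence as the readout.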

Assay [18] can be described thus: qHTS assay for small molecule antagonists of peroxisome proliferator-activated receptor delta signaling (AID 588535).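 Further: cells co-treated with a PPAR-delta agonist as stimulator during compound exposure.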 Particulars: HEK293T PPARd-UAS-bla, beta-lactamase FRET ratio, 18 h; 460 nm channel. In a few lines: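 Compounds tested in titration on PPAR-delta-UAS-bla HEK293T cells grown in charcoal/dextran-stripped serum (2%); beta-lactamase activity read via CCF4 emission at 460 and 530 nm.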

Assay [19] can be described thus: qHTS assay for small molecule activators of the p53 signaling pathway (AID 651743; active means well fitted activation curve with a large enough effect in the signal ratio, not every such curve was filed as active; the % refers to the signal ratio; further: series mostly up to about 92 µM; % of control where 0% means no effect). Particulars: HCT-116 p53RE-bla, beta-lactamase FRET ratio, 16 h; activation: stronger effect = higher value. The procedure, abridged:
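Here HCT-116 cells with an integrated p53-responsive beta-lactamase gene were incubated with compounds (16 hours, 37 C) after a 5-hour plating period; beta-lactamase activity was detected as fluorescence intensity via B/G FRET substrate.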

Assay [20] can be described thus: qHTS assay for cell viability of the p53RE-bla HCT-116 cell line (AID 743292). Further: on the % scale 0 is the no-effect control and ±100 the full control effect; nearly all actives have a fitted effect of over 55% in size. In a few lines: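 Compound-exposed HCT-116 (p53RE-bla) cells, 4,000 per well, were kept 16 h at 37 C following a 5 h preincubation. Cell number was estimated from total ATP by CellTiter-Glo luminescence read after 30 min at room temperature.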

Records with an inconclusive call do not appear. Active and inactive are the calls of the source. Unless noted, the call rests on the fitted dose curve; in most records, active means well fitted curve in the direction sought with a large enough effect; inconclusive means small, poorly fitted or top-dose-only effect, or another doubt; inactive means no such curve, though single readings can be large; an effect the other way counts as inactive or inconclusive.

Sequence of Vitamin D3 receptor (Homo sapiens) (P11473 whole entry, looked up): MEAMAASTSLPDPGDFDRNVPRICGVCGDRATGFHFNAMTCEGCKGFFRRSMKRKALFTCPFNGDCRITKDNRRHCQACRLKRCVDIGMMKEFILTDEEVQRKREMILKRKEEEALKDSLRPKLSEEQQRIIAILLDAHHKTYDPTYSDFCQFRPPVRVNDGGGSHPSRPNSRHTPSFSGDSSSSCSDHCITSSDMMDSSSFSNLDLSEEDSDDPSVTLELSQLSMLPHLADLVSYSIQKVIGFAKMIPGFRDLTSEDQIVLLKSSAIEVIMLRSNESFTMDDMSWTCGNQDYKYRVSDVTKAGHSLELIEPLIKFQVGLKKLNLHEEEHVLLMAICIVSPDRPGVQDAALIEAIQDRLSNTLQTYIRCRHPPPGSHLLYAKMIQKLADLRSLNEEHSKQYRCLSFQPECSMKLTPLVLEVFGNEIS
Sequence of Peroxisome proliferator-activated receptor delta (Homo sapiens) (Q03181 whole entry, looked up): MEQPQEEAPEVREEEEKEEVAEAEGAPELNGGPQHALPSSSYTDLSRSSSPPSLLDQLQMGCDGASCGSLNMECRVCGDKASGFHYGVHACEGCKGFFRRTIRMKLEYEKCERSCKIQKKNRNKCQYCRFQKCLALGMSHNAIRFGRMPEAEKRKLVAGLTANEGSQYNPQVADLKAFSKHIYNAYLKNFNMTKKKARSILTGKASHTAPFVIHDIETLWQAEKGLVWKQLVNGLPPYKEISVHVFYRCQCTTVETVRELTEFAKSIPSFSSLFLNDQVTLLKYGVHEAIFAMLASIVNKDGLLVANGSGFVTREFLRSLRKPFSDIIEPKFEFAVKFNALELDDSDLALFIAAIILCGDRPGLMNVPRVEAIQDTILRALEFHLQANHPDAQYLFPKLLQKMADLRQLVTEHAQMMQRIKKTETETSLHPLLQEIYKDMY
Sequence of Peroxisome proliferator-activated receptor gamma (Homo sapiens) (P37231 whole entry, looked up): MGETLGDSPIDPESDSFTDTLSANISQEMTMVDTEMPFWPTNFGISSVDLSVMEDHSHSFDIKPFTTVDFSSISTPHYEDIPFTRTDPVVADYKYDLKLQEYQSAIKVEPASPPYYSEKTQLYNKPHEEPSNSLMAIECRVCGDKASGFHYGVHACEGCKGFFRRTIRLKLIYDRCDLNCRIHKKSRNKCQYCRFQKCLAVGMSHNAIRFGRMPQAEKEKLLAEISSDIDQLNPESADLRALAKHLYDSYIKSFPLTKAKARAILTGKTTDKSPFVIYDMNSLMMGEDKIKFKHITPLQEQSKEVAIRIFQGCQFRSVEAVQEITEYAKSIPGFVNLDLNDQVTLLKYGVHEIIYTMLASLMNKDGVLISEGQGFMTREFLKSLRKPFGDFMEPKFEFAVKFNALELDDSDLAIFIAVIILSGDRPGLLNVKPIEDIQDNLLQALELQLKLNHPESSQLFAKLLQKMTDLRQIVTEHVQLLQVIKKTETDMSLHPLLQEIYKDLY
Sequence of Glucocorticoid receptor (Homo sapiens) (P04150 whole entry, looked up): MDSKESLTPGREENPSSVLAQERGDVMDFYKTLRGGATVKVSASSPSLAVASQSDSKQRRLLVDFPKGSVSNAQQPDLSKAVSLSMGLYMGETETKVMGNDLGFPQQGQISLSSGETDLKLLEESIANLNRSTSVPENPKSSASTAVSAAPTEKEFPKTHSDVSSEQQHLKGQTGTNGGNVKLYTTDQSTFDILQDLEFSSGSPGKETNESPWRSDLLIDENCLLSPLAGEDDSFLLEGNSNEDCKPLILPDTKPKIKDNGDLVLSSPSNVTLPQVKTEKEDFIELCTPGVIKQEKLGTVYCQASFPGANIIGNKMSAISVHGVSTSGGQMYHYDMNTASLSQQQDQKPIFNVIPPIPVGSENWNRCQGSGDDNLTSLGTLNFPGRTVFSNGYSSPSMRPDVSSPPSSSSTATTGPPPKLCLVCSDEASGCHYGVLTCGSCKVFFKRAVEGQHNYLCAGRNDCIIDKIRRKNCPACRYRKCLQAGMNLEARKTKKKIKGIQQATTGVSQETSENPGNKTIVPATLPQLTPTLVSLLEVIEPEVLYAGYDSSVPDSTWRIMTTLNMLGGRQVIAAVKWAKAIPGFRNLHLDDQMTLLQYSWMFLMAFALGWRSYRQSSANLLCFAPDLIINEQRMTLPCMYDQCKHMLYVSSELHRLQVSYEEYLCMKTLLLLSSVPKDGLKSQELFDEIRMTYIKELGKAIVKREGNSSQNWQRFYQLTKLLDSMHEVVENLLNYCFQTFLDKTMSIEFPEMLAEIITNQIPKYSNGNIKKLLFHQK

`ClCc1ccccc1Cl`: the activation in assay [1] was -3.29% (inactive); in assay [11], 0.685% (inactive). The Potency result in assay [2], in [3], in [4], in assay [6], in assay [7] and in assay [13] was “inactive” throughout. The result in assay [5] was inactive. The max response in assay [8] is -6.52%; in assay [9], 0.106% (inactive); in assay [12], 1.31% (inactive); in assay [14], -2.98% (inactive); in [15], -1.39% (inactive); in [16] it was -0.702% (inactive). In addition, the activity change % (negative = inhibition) in assay [10] is -5.68% (inactive).

As to `CCC(C)(C)c1ccc(O)c(C(C)(C)CC)c1`, the activation in assay [1] was 5.63% (inactive); in assay [19], -0.913% (inactive); in [11] it was -1.01% (inactive). In addition, the compound was called inactive in assay [17] and in [5]. In addition, the max response in [18] was -2.29%; in assay [8] it was -12.2%; in assay [9], 0.417% (inactive); in assay [14] it was -16.3% (inactive); in [15], -2.63% (inactive); in assay [16], 3.81% (inactive). Moreover, the Potency entry in assay [2] and in assay [13] was “inactive” in each case. The Potency in [12] is 35.5 µM (active).

Take `N#CC(CCc1ccc(Cl)cc1)(Cn1cncn1)c1ccccc1` (stereo not given): the results for the activation in assay [1], in assay [19] and in assay [11] were -4.45% (inactive), 0.949% (inactive) and 3.22% (inactive), respectively. The call in assay [5] was inactive. The max response was 6.94% in [8]; -64.1% (inactive) in [9]; -0.149% (inactive) in assay [12]; -21.6% (inactive) in assay [14]; -24.7% (inactive) in [15]. For the same compound, the Potency result in [13] and in assay [20] was “inactive” throughout.

Turning to `N#CN=C1SCCN1Cc1ccc(Cl)nc1`, the activation in assay [1] is 0.0374% (inactive); in assay [19], 1.82% (inactive); in assay [11], 1.96% (inactive). The compound was called inactive in assay [17]. Further, the max response is 8.04% in assay [18]; -7.22% in [8]; -3.64% (inactive) in assay [9]; -1.13% (inactive) in [12]; -4.44% (inactive) in assay [14]; 1.43% (inactive) in assay [15]. Besides, the max response in assay [16] was 2.62% (inactive). Besides, the Potency entry in [2], in assay [3], in assay [6], in [7], in assay [13] and in assay [20] was “inactive” each time. For the same compound, the activity change % (negative = inhibition) in assay [10] was -1.19% (inactive).

Take `Cc1ccccc1CO[C@@H]1C[C@@]2(C(C)C)CC[C@]1(C)O2`: the outcome in assay [17] and in assay [5] was inactive. Further, the max response was 49.2% in assay [18]; 0.789% in [8]; -22.7% (inactive) in [9]; 5.16% (inactive) in assay [12]; 1.88% (inactive) in [14]; -20.5% (inactive) in assay [15]. For the same compound, the Potency entry in [2], in assay [3], in [4], in assay [6], in [7] and in assay [13] was “inactive” throughout. Also, in assay [20], the Potency entry is “inactive”. Further, in assay [11], the activation was 0.466% (inactive).
